Test [1] in a line: Quantitative High-Throughput drug screen in 47 multiple myeloma cell lines against the NCATS MIPE library collection: KMS11_JCRBsus cell viability assay (AID 1919873). Further: nearly all actives have a fitted effect of over 50% in size. Summed up:
(§1)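 Cells were exposed to library compounds for 48 hours, after which ATP was measured by CellTiter-Glo. Signal was taken as median relative luminescence units.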

The nature of test [2]: Quantitative High-Throughput drug screen in 47 multiple myeloma cell lines against the NCATS MIPE library collection: KMS28BM_JCRB cell viability assay (AID 1919874). Further: nearly all actives have a fitted effect of over 35% in size. Summed up: as §1

Each structure is given as a SMILES string. Records with an inconclusive call do not appear. The source made the active and inactive calls. The call rests on the fitted dose curve; in most records, active means well fitted cell-killing curve with a large enough effect; inconclusive means small, poorly fitted or top-dose-only effect, or effect the other way; inactive means no such curve, though single readings can be large or run the other way.

31 compounds from PubChem BioAssay (NCATS) can be followed below.
Potency means the concentration at half of the fitted maximal effect.

For `CC1(C)[C@H]2CC[C@]3(C)[C@@H](C(=O)C=C4[C@@H]5C[C@@](C)(C(=O)O)CC[C@]5(C)CC[C@]43C)[C@@]2(C)CC[C@@H]1O`, the Potency result in test [1] and in test [2] was “inactive” in each case.
On to `CCN(CC)CCCCNc1nc2cc(Cl)c(Cl)cc2nc1-c1ccc(-c2cccs2)s1`, for which the Potency in test [1] is 8.33 µM (active); in test [2], 7.43 µM (active).
Regarding `O=C(Nc1cccc(C(F)(F)F)c1)Nc1cc(S(=O)(=O)NC2CC2)ccc1-c1ccsc1`, the Potency in test [1] is 16.6 µM (active); in test [2] it was 20.9 µM (active).
As for `COc1cc(CNC(=O)CCCCC=CC(C)C)ccc1O`, the Potency entry in test [1] and in test [2] was “inactive” in each case.
`CCOC(=O)[C@H](CCc1ccccc1)N[C@@H](C)C(=O)N1CCCC1C(=O)O` (some centres not stated): the Potency entry in test [1] and in test [2] was “inactive” throughout.
With `CCCCOCCOc1nc(-c2ccc(C(=O)O)c(F)c2)sc1C`, the Potency entry in test [1] and in test [2] was “inactive” in each case.
Regarding `CC(C)[C@H](O)C(=O)N[C@@H](C)C(=O)N[C@@H]1C(=O)N(C)CCc2ccccc21`, the Potency in test [1] was 0.332 µM (active). In addition, the Potency result in test [2] was “inactive”.
Turning to `O=C(O)C1=CC(O)C(O)[C@H](O)C1` (some centres not stated), the Potency result in test [1] and in test [2] was “inactive” in each case.
As to `CC[C@H](CC#N)OC(=O)N[C@@H](C)c1cccc(NC(=O)Nc2ccc(-c3cnco3)c(OC)c2)c1`, the Potency in test [1] was 0.372 µM (active); in test [2] it was 2.09 µM (active).
As for `CC(NCCc1ccc(O)cc1)C(O)c1ccc(O)cc1` (configuration not stated), the Potency entry in test [1] and in test [2] was “inactive” in each case.
On to `COc1ccc(-c2nc3ccc(C4=NNC(=O)CC4C)cc3[nH]2)cc1` (configuration not stated), for which the Potency entry in test [1] and in test [2] was “inactive” throughout.
As for `Cc1c(C(=O)Nc2ccc(N3C[C@@H](C)O[C@@H](C)C3)nc2)cccc1-c1ccc(OC(F)(F)F)cc1`, the Potency entry in test [1] and in test [2] was “inactive” throughout.
As to `O=C(CCCN1CCN(c2ccc(F)cc2)CC1)NC1c2ccccc2CSc2ccccc21` (configuration not stated), the Potency was 10.5 µM (active) in test [1] and 11.8 µM (active) in test [2].
The like results for `CCOC(=O)N1CCN([N+]([O-])=NOc2cc(ON=[N+]([O-])N3CCN(C(=O)OCC)CC3)c([N+](=O)[O-])cc2[N+](=O)[O-])CC1` were, in that order, 5.9 µM (active) and 7.43 µM (active).
Take `O=C(Nc1ncc(SCCN2CCCC2)s1)[C@]1(c2ccc(S(=O)(=O)C3CC3)cc2)C[C@@H]1C1CCCCC1`: the Potency in test [1] was 7.43 µM (active); in test [2], 8.33 µM (active).
As to `COc1cc([C@H]2Oc3cc([C@H]4Oc5cc(O)cc(O)c5C(=O)[C@H]4O)ccc3O[C@H]2CO)ccc1O`, the Potency in test [1] is 7.43 µM (active); in test [2], 10.5 µM (active).
For `C[C@@H]1CCO[C@H]2Cn3cc(C(=O)NCc4ccc(F)cc4F)c(=O)c(O)c3C(=O)N12`, the Potency in test [1] is 18.7 µM (active); in test [2], 16.6 µM (active).
The like results for `Cc1cn([C@@H]2C[C@@H](O)[C@H](CO)O2)c(=O)[nH]c1=O` were, in that order, “inactive” and “inactive”.
The matching figures for `CCN1CCN(c2ccc(Nc3cc(N(C)C(=O)Nc4c(Cl)c(OC)cc(OC)c4Cl)ncn3)cc2)CC1`: “inactive” and “inactive”.
The like results for `Cn1cc(-c2ccc3nnc(Sc4ccc5ncccc5c4)n3n2)cn1` were, in that order, “inactive” and “inactive”.
For `CC=C1C2C=C(C)CC1(N)c1ccc(=O)[nH]c1C2` (configuration not stated), the Potency result in test [1] and in test [2] was “inactive” each time.
In the case of `N#CC(c1ccnc(NCCc2cccnc2)n1)c1nc2ccccc2s1` (configuration not stated), the Potency was 11.8 µM (active) in test [1] and 26.4 µM (active) in test [2].
The like results for `Cc1nc(C(=O)NCC(=O)O)c(O)c2ccc(Oc3ccccc3)cc12` were, in that order, “inactive” and “inactive”.
Take `Cc1cccc(-c2[nH]c(C(C)(C)C)nc2-c2ccc3c(c2)OCO3)n1`: the Potency in test [1] and in test [2] was 16.6 µM (active) each time.
Consider `CCc1cc(-c2n[nH]c(C)c2-c2ccc3c(c2)OCCO3)c(O)cc1O`, for which the Potency in test [1] was 1.87 µM (active); in test [2] it was 11.8 µM (active).
As to `CC1(C)C(N(O)C(=O)Nc2ccc(Cl)cc2)N(c2ccc(Cl)cc2)C(=O)N1CC(=O)NN=CC=Cc1ccc([N+](=O)[O-])o1` (configuration not stated), the Potency in test [1] is 6.62 µM (active); in test [2] it was 8.33 µM (active).
Take `C=CC[N+]1([C@H]2C[C@H]3[C@@H]4CC[C@H]5C[C@H](O)[C@@H](N6CCOCC6)C[C@]5(C)[C@@H]4CC[C@]3(C)[C@H]2OC(C)=O)CCCC1`: the Potency result in test [1] and in test [2] was “inactive” each time.
Turning to `Cc1cc(OCCCS(C)(=O)=O)cc(C)c1-c1cccc(COc2ccc3c(c2)OC[C@H]3CC(=O)O)c1`, the Potency in test [1] was 18.7 µM (active); in test [2], 20.9 µM (active).
The like results for `CNc1nc(-c2ccc3c(N)n[nH]c3c2)cc(N2C[C@@H](C(=O)NC3CCCCC3)CC[C@@H]2C)n1` were, in that order, 5.26 µM (active) and 23.5 µM (active).
Take `CC1CNc2c(cccc2S(=O)(=O)N[C@@H](CCCN=C(N)N)C(=O)N2CC[C@@H](C)C[C@@H]2C(=O)O)C1` (some centres not stated): the Potency entry in test [1] and in test [2] was “inactive” throughout.
For the compound `Cc1ccc2c(c1)c1c(n2CCc2ccc(C)nc2)CCN(C)C1`, the Potency entry in test [1] and in test [2] was “inactive” in each case.
